Measured values from PubChem BioAssay (NCATS).
Inconclusive results are not listed. Calls of active or inactive are those of the source. Unless noted, calls come from the whole dose curve; as a rule, active = well fitted curve in the direction sought with a large enough effect; inconclusive = small, poorly fitted or top-dose-only effect, or another doubt; inactive = no such curve, though single readings can be large; an effect the other way counts as inactive or inconclusive.

Assays:
[1] = AP1 Signaling Pathway (AID 357; active = well fitted curve in either direction with a large enough effect, not every such curve was filed as active;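 note: ME-180 reporter cells stimulated with EGF at its EC50 level; % is set by controls: 0 for no effect and ±100 for the full control effect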); settings: ME-180 AP-1-bla reporter, EGF-induced, beta-lactamase ratio, 5 h; at 7.69 µM (top of the series) unless noted
Summary of the method: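 Cells are seeded overnight, exposed to compound titrations and an EC50 level of EGF for 5 hours at 37 °C, then loaded with CCF4 dye for 2.5 hours. Beta-lactamase activity under the AP-1 element is read as a blue/green ratio.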

[2] = biological target: Cytochrome P450 1A2 (Homo sapiens) (UniProt P05177); assay: p450-cyp1a2 (AID 410; calls by dose curve;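 note: -100% = full effect of reference inhibitor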)
Sequence of Cytochrome P450 1A2 (Homo sapiens) (P05177 whole entry, looked up): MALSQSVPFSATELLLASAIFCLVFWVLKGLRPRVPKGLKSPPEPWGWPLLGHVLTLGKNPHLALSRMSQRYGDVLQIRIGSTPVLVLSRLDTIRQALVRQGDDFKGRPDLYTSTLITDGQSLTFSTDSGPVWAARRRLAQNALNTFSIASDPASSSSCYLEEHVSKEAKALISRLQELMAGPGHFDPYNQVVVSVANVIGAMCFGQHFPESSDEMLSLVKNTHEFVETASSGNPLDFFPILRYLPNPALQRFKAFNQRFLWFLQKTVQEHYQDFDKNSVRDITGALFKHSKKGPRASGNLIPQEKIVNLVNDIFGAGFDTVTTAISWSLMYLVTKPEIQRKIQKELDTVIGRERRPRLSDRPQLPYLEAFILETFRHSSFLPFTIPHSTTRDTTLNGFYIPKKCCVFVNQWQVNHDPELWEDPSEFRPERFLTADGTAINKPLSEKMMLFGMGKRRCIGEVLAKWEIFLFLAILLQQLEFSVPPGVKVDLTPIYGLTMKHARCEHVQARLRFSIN
Summary of the method: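 Read-out is luminescence from luciferin produced by CYP1A2 demethylation of Luciferin-ME (100uM, at Km). Detection reagent stopped the 60 min NADPH-dependent reaction; signals were normalized to 57 uM furafylline.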

[3] = NFAT Signaling Pathway (AID 444; active = well fitted curve in either direction with a large enough effect, not every such curve was filed as active;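 note: carbachol stimulus at about its EC50 of 1 µM final; % is set by controls: 0 for no effect and ±100 for the full control effect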); settings: Jurkat NFAT-bla M1, carbachol, beta-lactamase ratio, 5 h; at 7.69 µM (top of the series) unless noted
Summary of the method: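 Jurkat cells with NFAT-driven β-lactamase reporter and co-expressed M1 receptor, stimulated with carbachol (final 1 uM, ~EC50), compound titration, 5 h at 37 °C. CCF4 loaded 1 h at RT; 460/530 nm ratio gave %activity and AC50.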

[4] = Stat Signaling Pathway (AID 446; active = well fitted curve in either direction with a large enough effect, not every such curve was filed as active;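 note: ME-180 cervical cancer cells given 40 pM IL-6 alongside compound; SIE-controlled beta-lactamase reporter measured as 460/530 nm FRET emission ratio; % is set by controls: 0 for no effect and ±100 for the full control effect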); settings: ME-180 (cervical carcinoma) SIE beta-lactamase reporter, IL-6 stimulated, 5 h; at 7.69 µM (top of the series) unless noted
Summary of the method: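 Emission at 460 and 530 nm (excitation 405 nm) reports SIE-controlled beta-lactamase in ME-180 cells. Cells received compound with 40 pM IL-6 for 5 hrs at 37 C; data scaled between 300 pM IL-6 and 125 nM JAK-inhibitor controls.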

[5] = biological target: Glucocorticoid receptor (Homo sapiens) (UniProt P04150); assay: GR-GFP Redistribution (AID 450;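 active = compounds whose dose series gives a full or clear partial fitted curve of increased nuclear translocation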; note: potency is the fitted concentration of half-maximal effect); settings: U2OS GR-GFP nuclear translocation, laser cytometry, 2 h
Sequence of Glucocorticoid receptor (Homo sapiens) (P04150 whole entry, looked up, the tested form may be a part): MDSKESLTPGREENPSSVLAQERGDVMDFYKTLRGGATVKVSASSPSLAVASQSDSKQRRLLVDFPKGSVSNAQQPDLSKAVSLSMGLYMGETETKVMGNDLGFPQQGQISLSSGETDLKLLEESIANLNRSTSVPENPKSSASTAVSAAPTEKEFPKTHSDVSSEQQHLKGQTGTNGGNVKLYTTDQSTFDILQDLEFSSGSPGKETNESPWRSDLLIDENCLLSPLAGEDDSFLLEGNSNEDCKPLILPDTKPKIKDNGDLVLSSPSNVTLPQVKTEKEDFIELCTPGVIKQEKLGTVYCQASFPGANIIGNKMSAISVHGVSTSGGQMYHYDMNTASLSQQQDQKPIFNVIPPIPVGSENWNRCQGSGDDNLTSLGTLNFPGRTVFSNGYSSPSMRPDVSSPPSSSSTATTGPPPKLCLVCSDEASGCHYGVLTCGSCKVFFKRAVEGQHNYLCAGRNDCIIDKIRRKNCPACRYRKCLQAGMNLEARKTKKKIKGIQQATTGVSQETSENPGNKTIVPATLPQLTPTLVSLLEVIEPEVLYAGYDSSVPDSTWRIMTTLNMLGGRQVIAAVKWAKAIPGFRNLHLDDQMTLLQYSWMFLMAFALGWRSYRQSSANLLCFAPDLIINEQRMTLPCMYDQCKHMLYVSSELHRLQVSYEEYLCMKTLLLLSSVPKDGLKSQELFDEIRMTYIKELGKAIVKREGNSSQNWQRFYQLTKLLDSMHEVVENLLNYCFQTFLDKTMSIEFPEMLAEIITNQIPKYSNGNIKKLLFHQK

[6] = biological target: Glucocorticoid receptor (Homo sapiens) (UniProt P04150); assay: GR-EFC Redistribution (AID 451; calls by dose curve; note: potency is the fitted concentration of half-maximal effect); settings: CHO-K1 GR-EFC translocation, beta-gal luminescence, 2 h
Summary of the method: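 CHO-K1 cells expressing nuclear EA and GR-ED fragments of b-gal; compounds titrated up to 46 uM final, 2 h at 37 C. GR nuclear translocation read as complemented b-gal luminescence after 1 h RT detection.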

[7] = biological target: Mitogen-activated protein kinase 10 (Mus musculus) (UniProt Q61831); assay: JNK3 AlphaScreen Assay (AID 530; active = well fitted curve in either direction with a large enough effect, not every such curve was filed as active;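 note: kinase came from lysate of stimulated human HepG2 cells; signal reports phosphorylation of biotinylated GST-cJun 1-79 at Ser73 with 10 µM ATP; % is set by controls: 0 for no effect and ±100 for the full control effect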)
Summary of the method: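 HepG2 lysate (IL-1b/TNFa pre-activated) + biotin-GST-cJun 1-79 + anti-pSer73 cJun; cpd titration, 15 min RT; ATP 10 uM start; Tris pH 7.6, MgCl2, DTT, vanadate; beads in EDTA buffer; AlphaScreen.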

[8] = biological target: 3',5'-cyclic-AMP phosphodiesterase 4B (Homo sapiens) (UniProt Q07343); assay: qHTS Assay for Inhibitors of PDE-IV (AID 607; active = well fitted activation curve with a large enough effect in the main read-out, with a control signal flat, not every such curve was filed as active; note: % of control where 0% means no effect)
Sequence of 3',5'-cyclic-AMP phosphodiesterase 4B (Homo sapiens) (Q07343 whole entry, looked up): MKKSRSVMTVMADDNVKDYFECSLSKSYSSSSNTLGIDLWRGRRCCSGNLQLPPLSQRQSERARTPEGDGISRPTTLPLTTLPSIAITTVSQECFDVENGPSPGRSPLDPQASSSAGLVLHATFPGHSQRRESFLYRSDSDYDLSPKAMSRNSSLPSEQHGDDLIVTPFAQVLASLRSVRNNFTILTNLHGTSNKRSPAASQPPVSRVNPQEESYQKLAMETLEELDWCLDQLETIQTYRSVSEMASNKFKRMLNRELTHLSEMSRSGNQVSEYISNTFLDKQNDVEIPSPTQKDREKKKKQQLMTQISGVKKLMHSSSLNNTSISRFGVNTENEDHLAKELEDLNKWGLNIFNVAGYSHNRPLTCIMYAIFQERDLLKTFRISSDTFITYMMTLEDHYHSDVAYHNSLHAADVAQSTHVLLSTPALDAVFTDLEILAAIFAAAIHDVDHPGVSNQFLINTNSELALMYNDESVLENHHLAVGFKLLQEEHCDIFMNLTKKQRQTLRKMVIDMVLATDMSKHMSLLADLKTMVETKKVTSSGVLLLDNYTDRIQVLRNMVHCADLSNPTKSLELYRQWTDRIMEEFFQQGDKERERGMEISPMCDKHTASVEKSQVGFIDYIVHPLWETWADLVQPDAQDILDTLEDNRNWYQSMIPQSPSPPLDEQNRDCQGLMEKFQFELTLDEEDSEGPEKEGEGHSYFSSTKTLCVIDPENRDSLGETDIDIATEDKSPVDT
Summary of the method: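 The readout is membrane depolarisation from a cAMP-sensing CNG channel, detected with a potential dye at ex 535/em 590. Cells were HEK293-derived (endogenous PDE-IV) at 1000 cells/well, titrated up to 22.9 uM final.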

[9] = biological target: Cytochrome P450 3A4 (Homo sapiens) (UniProt P08684); assay: qHTS Assay for Activators of Cytochrome P450 3A4 (AID 885); note: nearly all actives have a fitted effect of over 65% in size
Sequence of Cytochrome P450 3A4 (Homo sapiens) (P08684 whole entry, looked up): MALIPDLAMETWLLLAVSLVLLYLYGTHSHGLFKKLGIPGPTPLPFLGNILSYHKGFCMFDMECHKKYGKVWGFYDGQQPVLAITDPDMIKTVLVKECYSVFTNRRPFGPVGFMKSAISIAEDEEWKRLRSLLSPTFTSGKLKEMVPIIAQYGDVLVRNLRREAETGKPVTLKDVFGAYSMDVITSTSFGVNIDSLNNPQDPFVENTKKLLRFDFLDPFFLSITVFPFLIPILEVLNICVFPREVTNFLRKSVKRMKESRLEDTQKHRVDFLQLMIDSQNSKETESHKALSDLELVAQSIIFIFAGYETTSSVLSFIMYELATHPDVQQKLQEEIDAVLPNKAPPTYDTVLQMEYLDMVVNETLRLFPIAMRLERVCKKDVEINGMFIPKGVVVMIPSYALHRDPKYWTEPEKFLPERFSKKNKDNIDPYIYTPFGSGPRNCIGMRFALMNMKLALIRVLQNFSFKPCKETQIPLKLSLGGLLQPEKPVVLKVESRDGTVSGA
Summary of the method: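 Activators are scored by enhanced luminescence from CYP3A4 conversion of luciferin-PPXE (25uM, equal to KM) to luciferin, after 60 min at RT with an NADPH-regenerating system.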

[10] = qHTS Assay for Lipid Storage Modulators (AID 1519; calls by dose curve); settings: Drosophila S3 cells, BODIPY lipid droplet/cell ratio, laser cytometry, cells loaded with oleic acid
Summary of the method: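 Cells seeded at 5,000 per well were treated with compounds over a concentration series and loaded with oleic acid (400 uM, as added). Lipid droplet fluorescence (488 nm excitation, 500-530 nm channel) was read by laser-scanning cytometry and normalized to 20 uM Triacsin C.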

[11] = biological target: ATP-dependent 6-phosphofructokinase (Trypanosoma brucei brucei) (UniProt O15648); assay: qHTS Assay to Find Inhibitors of T. brucei phosphofructokinase: hit validation (AID 492961)
Sequence of ATP-dependent 6-phosphofructokinase (Trypanosoma brucei brucei) (O15648 whole entry, looked up): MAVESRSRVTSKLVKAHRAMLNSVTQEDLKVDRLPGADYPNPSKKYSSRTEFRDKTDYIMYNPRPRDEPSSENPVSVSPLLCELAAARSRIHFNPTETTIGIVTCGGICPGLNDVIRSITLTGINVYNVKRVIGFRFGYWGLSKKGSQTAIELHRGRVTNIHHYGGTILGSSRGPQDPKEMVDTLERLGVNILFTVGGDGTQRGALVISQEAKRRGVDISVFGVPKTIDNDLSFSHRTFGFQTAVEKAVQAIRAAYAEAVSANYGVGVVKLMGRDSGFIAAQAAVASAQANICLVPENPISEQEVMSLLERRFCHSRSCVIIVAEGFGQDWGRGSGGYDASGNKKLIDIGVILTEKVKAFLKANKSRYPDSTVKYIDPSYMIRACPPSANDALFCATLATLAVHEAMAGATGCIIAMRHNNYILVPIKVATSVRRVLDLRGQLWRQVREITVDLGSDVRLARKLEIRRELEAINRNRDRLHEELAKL
Summary of the method: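 Compounds titrated; %activity normalized to 0x and 1x enzyme controls, curve-fitted. Readout: ADP-Glo luminescence after 45 min room-temperature reaction of 1.25 nM PFK, 0.1 mM ATP, 0.5 mM F6P, pH 8.0.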

[12] = biological target: Ubiquitin carboxyl-terminal hydrolase 1 (Homo sapiens) (UniProt O94782); assay: Inhibitors of USP1/UAF1: Pilot qHTS (AID 504865);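 note: rhodamine fluorescence freed from ubiquitin-rhodamine substrate followed over time; top concentration of the series differs between compounds; % is set by controls: 0 for no effect and ±100 for the full control effect; nearly all actives have a fitted effect of over 35% in size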
Sequence of Ubiquitin carboxyl-terminal hydrolase 1 (Homo sapiens) (O94782 whole entry, looked up): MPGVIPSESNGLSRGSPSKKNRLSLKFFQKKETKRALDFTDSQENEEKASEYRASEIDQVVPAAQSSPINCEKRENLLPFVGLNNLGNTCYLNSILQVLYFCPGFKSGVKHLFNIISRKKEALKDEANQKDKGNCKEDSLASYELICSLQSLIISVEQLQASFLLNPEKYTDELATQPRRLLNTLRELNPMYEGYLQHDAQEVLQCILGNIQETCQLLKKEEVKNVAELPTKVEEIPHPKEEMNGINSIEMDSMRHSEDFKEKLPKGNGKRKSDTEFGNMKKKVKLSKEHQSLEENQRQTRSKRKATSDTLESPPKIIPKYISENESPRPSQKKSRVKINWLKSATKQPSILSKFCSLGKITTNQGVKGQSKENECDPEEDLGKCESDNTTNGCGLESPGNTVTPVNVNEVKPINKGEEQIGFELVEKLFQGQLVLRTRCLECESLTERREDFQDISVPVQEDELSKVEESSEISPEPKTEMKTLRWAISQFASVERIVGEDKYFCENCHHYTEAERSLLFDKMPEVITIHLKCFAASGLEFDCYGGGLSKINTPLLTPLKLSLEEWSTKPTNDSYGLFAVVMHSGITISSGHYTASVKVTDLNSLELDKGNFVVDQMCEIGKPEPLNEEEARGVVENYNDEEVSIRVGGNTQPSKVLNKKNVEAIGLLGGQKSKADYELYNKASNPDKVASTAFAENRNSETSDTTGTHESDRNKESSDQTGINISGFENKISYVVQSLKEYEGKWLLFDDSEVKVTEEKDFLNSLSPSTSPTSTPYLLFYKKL
Summary of the method: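 In 50mM HEPES pH 7.8 containing 0.5mM EDTA, 1mM TCEP, 0.1 mg/ml BSA and 0.01% Tween-20, 1nM USP1/UAF1 is exposed to compound for 15 min, then Ub-Rho (150nM final) is added and fluorescence is read over time.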

[13] = biological target: Luciferin 4-monooxygenase (Photinus pyralis) (UniProt P08659); assay: Biochemical firefly luciferase enzyme assay for NPC (AID 624030);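 note: purified P. pyralis luciferase at 10 nM with luciferin and ATP substrate; 0% = DMSO and -100% = full luciferase inhibition by PTC124 control; nearly all actives have a fitted effect of over 70% in size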
Sequence of Luciferin 4-monooxygenase (Photinus pyralis) (P08659 whole entry, looked up): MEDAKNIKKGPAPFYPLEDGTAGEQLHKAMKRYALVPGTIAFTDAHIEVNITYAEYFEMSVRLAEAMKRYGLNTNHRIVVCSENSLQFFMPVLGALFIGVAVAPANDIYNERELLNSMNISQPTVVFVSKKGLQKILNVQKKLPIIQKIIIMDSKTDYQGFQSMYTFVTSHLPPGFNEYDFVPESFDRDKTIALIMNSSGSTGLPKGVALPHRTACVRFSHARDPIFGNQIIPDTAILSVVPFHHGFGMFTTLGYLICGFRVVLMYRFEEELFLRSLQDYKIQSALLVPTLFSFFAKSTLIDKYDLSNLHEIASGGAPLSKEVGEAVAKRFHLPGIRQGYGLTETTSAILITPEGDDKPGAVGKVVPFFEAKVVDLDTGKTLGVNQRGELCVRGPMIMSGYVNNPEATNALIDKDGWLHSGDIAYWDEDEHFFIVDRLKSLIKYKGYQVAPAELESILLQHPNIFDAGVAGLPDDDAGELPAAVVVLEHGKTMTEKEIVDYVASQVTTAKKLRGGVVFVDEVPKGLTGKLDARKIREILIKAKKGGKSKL
Summary of the method: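 Purified P. pyralis luciferase at 10 nM in 50 mM Tris Acetate (final), luminescence read within 5 minutes of enzyme addition to compounds. Activity normalised to PTC124 versus DMSO; concentration-response curves classed by r2, magnitude and activity.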

[14] = S16 Schwann cell viability assay (CellTiter-Glo assay) (AID 624031);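 note: native untransfected S16 rat Schwann cells; cellular ATP luminescence as a viability measure; plate controls were DMSO-treated cells for no effect and cell-free wells for full effect; nearly all actives have a fitted effect of over 70% in size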
Summary of the method: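 Following overnight culture in 10% FBS DMEM, parental S16 rat Schwann cells are dosed for 24 h at 37 °C. Viability is read as CellTiter-Glo luminescence and expressed as % activity relative to DMSO (0%) and no-cell wells.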

[15] = S16 Schwann cell PMP22 intronic element beta-lactamase assay (AID 624044; calls by dose curve;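 note: 0% = DMSO and -100% = potassium clavulanate positive control; nearly all actives have a fitted effect of over 15% in size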)
Summary of the method: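 Beta-lactamase reporter under a PMP22 intronic regulatory element in stable S16 rat Schwann cells; 24 h compound exposure. 460 nm blue signal normalized between DMSO (0%) and potassium clavulanate, with 535 nm FRET tracking viability; curves classed by r2 and response.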

[16] = qHTS profiling for inhibitors of Plasmodium falciparum proliferation (AID 504749);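 note: 0% = DMSO vehicle and full inhibition = artemisinin control; nearly all actives have a fitted effect of over 60% in size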; settings: P. falciparum in erythrocytes, SYBR Green DNA, 72 h, at 12.8 µM (top of the series)
Summary of the method: (§1)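 SYBR Green fluorescence (ex 485 nm, em 535 nm) reports parasite DNA after 72 h compound exposure of infected red cells at 0.3% parasitemia, 2.5% hematocrit; signal normalized to 0.29 uM artemisinin and vehicle wells.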

3D7 = assay: as above; settings: P. falciparum in erythrocytes, SYBR Green DNA, 72 h; series mostly up to 12.8 µM
Summary of the method: as §1

7G8 = assay: as above; settings: P. falciparum in erythrocytes, SYBR Green DNA, 72 h; series mostly up to 12.8 µM
Summary of the method: as §1

AA1029 = assay: as above; settings: P. falciparum in erythrocytes, SYBR Green DNA, 72 h; series mostly up to 12.8 µM
Summary of the method: as §1

AS120 = assay: as above; settings: P. falciparum in erythrocytes, SYBR Green DNA, 72 h; series mostly up to 28.7 µM
Summary of the method: as §1

ATS189 = assay: as above; settings: P. falciparum in erythrocytes, SYBR Green DNA, 72 h; series mostly up to 12.8 µM
Summary of the method: as §1

ATS95 = assay: as above; settings: P. falciparum in erythrocytes, SYBR Green DNA, 72 h; series mostly up to 12.8 µM
Summary of the method: as §1

C2A = assay: as above; settings: P. falciparum in erythrocytes, SYBR Green DNA, 72 h; series mostly up to 12.8 µM
Summary of the method: as §1

CP185 = assay: as above; settings: P. falciparum in erythrocytes, SYBR Green DNA, 72 h; series mostly up to 12.8 µM
Summary of the method: as §1

CP191 = assay: as above; settings: P. falciparum in erythrocytes, SYBR Green DNA, 72 h; series mostly up to 12.8 µM
Summary of the method: as §1

CP194 = assay: as above; settings: P. falciparum in erythrocytes, SYBR Green DNA, 72 h; series mostly up to 12.8 µM
Summary of the method: as §1

CP201 = assay: as above; settings: P. falciparum in erythrocytes, SYBR Green DNA, 72 h; series mostly up to 12.8 µM
Summary of the method: as §1

COc1ccc(C[C@@H]2c3cc(OC)c(OC)cc3CC[N@+]2(C)CCC(=O)OCCCCCOC(=O)CC[N@@+]2(C)CCc3cc(OC)c(OC)cc3[C@H]2Cc2ccc(OC)c(OC)c2)cc1OC
6.6%: max response ([10]; measured here: lipid channel max response)
inactive: activity change, negative = inhibition [1] -6.73% [at 17.2 µM] | Potency [2] | activity change, negative = inhibition [3] -23.4% [at 17.2 µM] | activity, negative = inhibition [4] 10.6% [at 17.2 µM] | Potency [5] > 20.6 µM | Potency [6] > 20.6 µM | Potency [7] | Potency [8] | Potency [9] | activity change, negative = inhibition ([10]; at 25.7 µM (top of the series)) -3.87% | outcome [11] | Potency [12] | outcome [13] | Potency [14] | outcome [15] | activity, negative = inhibition ([16]; parasite line A) -5.94% | activity, negative = inhibition ([16]; parasite line B) 13.8% | Potency (3D7) | Potency (7G8) | Potency (AA1029) | Potency (AS120) | Potency (ATS189) | Potency (ATS95) | Potency (C2A) | Potency (CP185) | Potency (CP191) | Potency (CP194) | Potency (CP201)
15.3%: max response ([10]; measured here: cell count channel max response)
